aSyn 5UTR act – Activators via SNCA 5'UTR binding, MLPCN | AID 1814, 2009 | activity score, % (tested at 7.5 µM), hits read low | 7.1% of 300,000 active | alpha-synuclein 5'UTR reporter, activators screen; in the data active = activity score below about -60%
Hits are given with their value; - = inactive. The entries come from a sample that favours hits as a whole.

SMILES	aSyn 5UTR act
Nc1ccc(-c2nc3ncccc3o2)c(Cl)c1	-104
O=C(NCc1ccco1)c1ccc(Cn2c(=O)c3ccccc3n(Cc3cccc(Cl)c3)c2=O)cc1	-
Cc1cccnc1NC(=O)Nc1cccc(Cl)c1	-185.9
COc1ccc(/C=N/Nc2nnc(Cc3ccccc3)c(=O)[nH]2)cc1OC	-67
O=C(Nc1ccc(N2CCOCC2)c(Cl)c1)c1ccccc1F	-172.0
Cc1cc(NC(=O)CCl)n(-c2nc3ccccc3s2)n1	-77
COc1cccc(CNC(C)C(=O)Nc2ccc3c(c2)OCCO3)c1 (stereo not drawn)	-88.9
Cc1nn(C)cc1/C=C/C(=O)c1ccc(O)cc1	-229
CCOC(=O)Cc1csc(/N=C/c2c(O)n(-c3ccc(C)c(C)c3)c(=O)c3ccccc23)n1	-
COc1ccc2nc(N3CCCC(C(=O)NCCc4ccc(OC)c(OC)c4)C3)sc2c1 (stereo not drawn)	-87
CCOc1ccc(N(CC(=O)NCc2ccccc2C)S(C)(=O)=O)cc1	-91
O=C(Nc1ccc2c(c1)OCO2)c1cccs1	-176
CCOC(=O)c1sc(NC(=O)c2ccc(CC)s2)nc1C	-133.4
Cc1cc(Nc2ccc(C)c(Cl)c2)nc(N2CCOCC2)n1	-70
CC(C)=CC(=O)Nc1ccc(Cl)cc1	-90
O=C(c1ccccc1)c1ccc2c(c1)OCCCO2	-63.6
Cc1[nH]c2ccccc2c1-c1nc2ccccc2[nH]c1=O	-63
O=C(/C=C/N1CCOCC1)c1ccc(-c2ccccc2)cc1	-123.2
CN1c2ccccc2Oc2nnc(N3CCN(Cc4ccccc4)CC3)cc21	-96.8
CCN(CCn1cccn1)C(=O)CCc1nnc(-c2ccccc2)o1	-73
O=c1cc(-c2ccc(Cl)cc2)[nH]c2ccccc12	-68.9
O=C(Nc1ccc(F)cc1)Nc1csc2ccccc12	-87
COc1ccc(-c2noc(-c3cccnc3)n2)cc1OC	-159
O=c1c2ccccc2[nH]c(=S)n1CCc1ccccc1	-123
COc1cccc(C(=O)Nc2nc3c(c(=O)[nH]2)CCCC3)c1	-96.7
SMILES	aSyn 5UTR act
N#CC1=C(N)Oc2cc(N)ccc2C1C1CCCCC1 (stereo not drawn)	-89
COc1ccc(CCNC(=O)c2ccc3nc(N4CCCCC4)sc3c2)cc1OC	-131
CC/C(C)=N\Nc1nc(-c2cc3cc(OC)ccc3oc2=O)cs1	-119
O=C(Nc1ccccc1F)c1ccc([N+](=O)[O-])s1	-115
O=[N+]([O-])c1ccc(-c2cnc(SCc3ccccc3Cl)[nH]2)cc1	-89
Cc1sc(NC(=O)c2ccco2)nc1-c1ccc2c(c1)CC(C)N2C(=O)C1CC1 (stereo not drawn)	-106
CC(=O)Nc1ccc(NC(=S)NC(=O)/C=C/c2ccc(Cl)cc2)cc1	-75
COc1cccc(C(=O)Nc2ccc(F)c(F)c2F)c1	-170.2
O=C(Nc1ccc2c(c1)ncn2C1CCCCC1)c1ccco1	-116.7
Cc1ccc(C(=O)/C=C/c2ccccc2[N+](=O)[O-])cc1	-173
O=C(CSc1nc2ccccc2s1)N/N=C/c1ccccc1C(=O)O	-90.3
CC1CCCCC1NC(=O)c1cc2c(=O)n3ccccc3nc2n1C (stereo not drawn)	-66
O=C(Nc1ccc(NC(=O)C2CC2)nc1)c1cccc(F)c1	-161.0
CCOC(=O)c1c(CNc2ccncc2)n(C)c2cc(Br)c(O)cc12	-61.8
O=C(NN=C1C2CC3CC(C2)CC1C3)c1cccs1	-87
CN1CCN(/N=C/c2ccc(OCc3ccccc3)cc2)CC1	-73.1
O=C(CSc1nnc(NC(=O)c2ccccc2Cl)s1)Nc1ccc2c(c1)oc1ccccc12	-143.6
Cc1nn(-c2ccccc2)c(Cl)c1/C=N/NC(=O)c1ccco1	-106.0
CCOC(=O)/C(C#N)=C/N=c1ccc(C)cn1C	-88
O=c1oc2ccccc2cc1-c1nc2c(s1)CCc1ccccc1-2	-81
Cc1ccc(CONC(=O)c2ccccc2)cc1	-101.1
CCOC(=O)NC(=O)CSc1nc(-c2ccc(C)c(C)c2)cn1-c1ccccc1	-154.2
O=C(NCCc1cnn(-c2ccccc2)c1)c1cc(COc2c(F)cccc2F)on1	-80
O=C(COc1ccccc1)n1nc(-c2ccc(Cl)cc2)nc1NCc1ccco1	-132
CCN(CC)S(=O)(=O)c1cc(NC(=O)Cn2ncc(Cl)c(Cl)c2=O)ccc1C	-99.2
SMILES	aSyn 5UTR act
COc1ccccc1-n1cnc2cc(NCc3ccco3)ccc21	-
O=C(Nc1ccc(N2CCOCC2)nc1)c1ccc(Cl)cc1	-72.9
O=C(Nc1ccc(N2CCOCC2)c(Cl)c1)c1ccccc1Cl	-66.0
COC(=O)C1(Cc2cc(-c3ccccc3)no2)CCN(C(=O)OC(C)(C)C)CC1	-82.2
Nc1ccc2oc(-c3ccccc3Cl)cc(=O)c2c1O	-63
O=C1NC(c2ccc3c(c2)OCO3)Nc2ccccc21 (stereo not drawn)	-180
COc1nc(NCc2ccco2)nc(NC2CCCCC2)n1	-94.2
O=C(COc1ccccc1)Nc1ccccc1Cl	-165
Cc1cc(NC(=O)Nc2ccc(C)c(C)c2)no1	-123
COc1ccc(/C=C/c2nc3ccccc3n2Cc2ccc(OC)c(OC)c2)cc1	-190.6
C/C(=N/NC(=O)c1ccc(Cl)s1)c1ccc(NC(=O)COc2ccc(Cl)cc2)cc1	-77
CCc1ccc2oc(C(=O)Nc3cccnc3)c(C)c2c1	-220.4
Cc1ccc(NC(=O)c2ccc3nc[nH]c3c2)cc1C	-170
Oc1ccc(Cl)cc1CNc1ccc(Br)cn1	-141.8

Screening results (PubChem BioAssay)
